According to the supplement of paper PMC11732987, “Enantioselective OTUD7B fragment discovery through chemoproteomics screening and high-throughput optimisation” (Communications Chemistry, 2025):

compound: CC1CN(CC(C)O1)C(=O)CCl; test: log2 ratio of Biotin-Ahx-Ub-VS probe labelling (fragment/DMSO); higher = less target engagement (more negative = stronger competition), active = hit call of the paper (q ≤ 0.05, log2 ratio ≤ -1); settings: compound concentration: 200 uM; treatment time: 3 h
Method in brief: (§1)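 HEK293T lysate, 495 µg per sample in Tris/CHAPS/IGEPAL buffer with protease inhibitors, was treated in triplicate with fragment at 200 µM or vehicle for 3 h and then with Biotin-Ahx-Ub-VS at 0.5 µM final for 1 h. Labelled DUBs were NeutrAvidin-enriched, digested with LysC and trypsin, and run by diaPASEF LC-MS/MS. Spectronaut label-free quantities were global-median-normalised, and values are average log2 fragment/vehicle ratios by unpaired t-test on proteins with ≥2 unique peptides.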

Sequence of UniProt Q92905 (Q92905 whole entry, looked up): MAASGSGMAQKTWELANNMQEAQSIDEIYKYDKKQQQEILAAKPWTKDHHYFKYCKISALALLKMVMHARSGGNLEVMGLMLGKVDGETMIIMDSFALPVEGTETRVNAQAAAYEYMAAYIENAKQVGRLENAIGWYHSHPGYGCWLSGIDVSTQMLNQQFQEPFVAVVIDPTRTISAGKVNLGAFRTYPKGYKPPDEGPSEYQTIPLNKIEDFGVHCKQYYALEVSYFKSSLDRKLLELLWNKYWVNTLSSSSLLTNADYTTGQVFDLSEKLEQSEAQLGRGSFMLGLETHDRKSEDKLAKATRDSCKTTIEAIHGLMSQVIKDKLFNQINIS
Sequence of UniProt Q8TE49 (Q8TE49 whole entry): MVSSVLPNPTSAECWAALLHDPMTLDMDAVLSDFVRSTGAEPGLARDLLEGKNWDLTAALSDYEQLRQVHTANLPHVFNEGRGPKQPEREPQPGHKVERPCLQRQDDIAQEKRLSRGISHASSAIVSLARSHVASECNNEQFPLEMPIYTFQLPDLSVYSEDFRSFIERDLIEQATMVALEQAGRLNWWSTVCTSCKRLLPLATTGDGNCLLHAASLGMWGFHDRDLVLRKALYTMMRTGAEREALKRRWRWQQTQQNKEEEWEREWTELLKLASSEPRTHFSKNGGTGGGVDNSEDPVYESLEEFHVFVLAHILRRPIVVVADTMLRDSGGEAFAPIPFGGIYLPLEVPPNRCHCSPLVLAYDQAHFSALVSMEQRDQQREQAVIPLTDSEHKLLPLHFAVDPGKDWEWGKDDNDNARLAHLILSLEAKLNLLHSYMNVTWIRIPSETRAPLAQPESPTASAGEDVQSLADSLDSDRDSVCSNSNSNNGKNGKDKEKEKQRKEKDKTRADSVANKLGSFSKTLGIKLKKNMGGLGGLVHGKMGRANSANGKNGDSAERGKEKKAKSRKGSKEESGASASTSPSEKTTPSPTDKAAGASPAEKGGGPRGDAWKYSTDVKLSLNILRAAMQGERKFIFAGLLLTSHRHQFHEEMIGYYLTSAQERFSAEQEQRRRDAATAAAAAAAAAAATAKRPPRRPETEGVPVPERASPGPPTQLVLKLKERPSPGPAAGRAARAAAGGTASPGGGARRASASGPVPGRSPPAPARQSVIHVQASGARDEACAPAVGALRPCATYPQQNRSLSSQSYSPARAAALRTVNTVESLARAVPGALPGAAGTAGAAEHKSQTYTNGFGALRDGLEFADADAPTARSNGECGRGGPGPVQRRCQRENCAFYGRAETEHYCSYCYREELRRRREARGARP
Sequence of UniProt O94966 (O94966 whole entry): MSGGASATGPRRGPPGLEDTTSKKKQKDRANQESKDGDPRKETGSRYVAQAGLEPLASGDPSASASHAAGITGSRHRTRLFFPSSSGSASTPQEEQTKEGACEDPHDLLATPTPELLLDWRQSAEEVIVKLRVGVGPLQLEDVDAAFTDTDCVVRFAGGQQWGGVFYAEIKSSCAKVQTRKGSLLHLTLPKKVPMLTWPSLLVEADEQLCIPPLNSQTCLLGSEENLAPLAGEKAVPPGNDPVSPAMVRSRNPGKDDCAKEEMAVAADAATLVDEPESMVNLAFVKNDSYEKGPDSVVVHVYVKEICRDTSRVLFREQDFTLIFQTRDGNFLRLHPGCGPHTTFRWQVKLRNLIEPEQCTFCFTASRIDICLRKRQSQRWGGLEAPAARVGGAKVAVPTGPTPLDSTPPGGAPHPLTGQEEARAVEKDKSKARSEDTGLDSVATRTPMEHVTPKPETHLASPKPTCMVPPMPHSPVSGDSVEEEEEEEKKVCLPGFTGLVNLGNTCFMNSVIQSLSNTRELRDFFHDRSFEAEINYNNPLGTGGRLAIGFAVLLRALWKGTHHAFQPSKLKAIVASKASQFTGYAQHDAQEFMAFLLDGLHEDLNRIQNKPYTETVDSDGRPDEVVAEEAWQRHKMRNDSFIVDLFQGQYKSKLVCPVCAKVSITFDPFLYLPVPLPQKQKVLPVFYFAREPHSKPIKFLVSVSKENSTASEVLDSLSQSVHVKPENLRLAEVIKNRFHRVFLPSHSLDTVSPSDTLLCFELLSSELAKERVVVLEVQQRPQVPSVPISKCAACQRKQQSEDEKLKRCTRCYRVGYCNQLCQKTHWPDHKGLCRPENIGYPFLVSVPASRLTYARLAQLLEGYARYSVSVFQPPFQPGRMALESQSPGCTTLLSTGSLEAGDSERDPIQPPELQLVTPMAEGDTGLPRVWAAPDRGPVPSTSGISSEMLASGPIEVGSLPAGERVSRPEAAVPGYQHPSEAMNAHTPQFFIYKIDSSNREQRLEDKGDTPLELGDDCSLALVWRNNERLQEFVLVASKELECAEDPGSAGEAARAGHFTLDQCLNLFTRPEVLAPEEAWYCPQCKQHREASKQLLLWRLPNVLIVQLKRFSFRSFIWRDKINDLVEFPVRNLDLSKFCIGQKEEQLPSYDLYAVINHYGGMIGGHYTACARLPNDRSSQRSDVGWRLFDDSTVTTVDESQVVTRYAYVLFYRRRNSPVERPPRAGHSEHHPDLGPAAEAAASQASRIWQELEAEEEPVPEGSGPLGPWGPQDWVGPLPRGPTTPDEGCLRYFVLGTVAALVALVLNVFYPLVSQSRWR
Sequence of UniProt Q14694 (Q14694 whole entry): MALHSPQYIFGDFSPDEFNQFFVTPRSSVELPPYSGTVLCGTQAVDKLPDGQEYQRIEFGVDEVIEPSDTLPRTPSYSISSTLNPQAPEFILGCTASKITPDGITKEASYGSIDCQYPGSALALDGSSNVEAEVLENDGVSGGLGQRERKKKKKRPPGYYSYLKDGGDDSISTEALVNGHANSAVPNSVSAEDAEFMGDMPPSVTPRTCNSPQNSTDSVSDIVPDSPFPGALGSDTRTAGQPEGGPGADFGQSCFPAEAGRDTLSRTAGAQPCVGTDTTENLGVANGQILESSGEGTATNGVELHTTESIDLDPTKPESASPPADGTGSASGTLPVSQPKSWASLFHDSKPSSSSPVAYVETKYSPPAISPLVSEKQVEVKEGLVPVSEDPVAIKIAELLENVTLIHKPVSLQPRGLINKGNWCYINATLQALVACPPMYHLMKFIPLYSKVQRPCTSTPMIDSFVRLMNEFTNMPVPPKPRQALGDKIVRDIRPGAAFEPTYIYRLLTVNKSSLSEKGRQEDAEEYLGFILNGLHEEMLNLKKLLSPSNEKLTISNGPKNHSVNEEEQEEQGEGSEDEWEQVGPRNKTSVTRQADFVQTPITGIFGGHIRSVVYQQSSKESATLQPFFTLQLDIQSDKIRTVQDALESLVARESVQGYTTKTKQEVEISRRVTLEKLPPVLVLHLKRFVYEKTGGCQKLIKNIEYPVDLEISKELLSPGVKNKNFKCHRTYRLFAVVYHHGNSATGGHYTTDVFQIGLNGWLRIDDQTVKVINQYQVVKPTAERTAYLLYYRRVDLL
Sequence of UniProt Q9P2H5 (Q9P2H5 whole entry): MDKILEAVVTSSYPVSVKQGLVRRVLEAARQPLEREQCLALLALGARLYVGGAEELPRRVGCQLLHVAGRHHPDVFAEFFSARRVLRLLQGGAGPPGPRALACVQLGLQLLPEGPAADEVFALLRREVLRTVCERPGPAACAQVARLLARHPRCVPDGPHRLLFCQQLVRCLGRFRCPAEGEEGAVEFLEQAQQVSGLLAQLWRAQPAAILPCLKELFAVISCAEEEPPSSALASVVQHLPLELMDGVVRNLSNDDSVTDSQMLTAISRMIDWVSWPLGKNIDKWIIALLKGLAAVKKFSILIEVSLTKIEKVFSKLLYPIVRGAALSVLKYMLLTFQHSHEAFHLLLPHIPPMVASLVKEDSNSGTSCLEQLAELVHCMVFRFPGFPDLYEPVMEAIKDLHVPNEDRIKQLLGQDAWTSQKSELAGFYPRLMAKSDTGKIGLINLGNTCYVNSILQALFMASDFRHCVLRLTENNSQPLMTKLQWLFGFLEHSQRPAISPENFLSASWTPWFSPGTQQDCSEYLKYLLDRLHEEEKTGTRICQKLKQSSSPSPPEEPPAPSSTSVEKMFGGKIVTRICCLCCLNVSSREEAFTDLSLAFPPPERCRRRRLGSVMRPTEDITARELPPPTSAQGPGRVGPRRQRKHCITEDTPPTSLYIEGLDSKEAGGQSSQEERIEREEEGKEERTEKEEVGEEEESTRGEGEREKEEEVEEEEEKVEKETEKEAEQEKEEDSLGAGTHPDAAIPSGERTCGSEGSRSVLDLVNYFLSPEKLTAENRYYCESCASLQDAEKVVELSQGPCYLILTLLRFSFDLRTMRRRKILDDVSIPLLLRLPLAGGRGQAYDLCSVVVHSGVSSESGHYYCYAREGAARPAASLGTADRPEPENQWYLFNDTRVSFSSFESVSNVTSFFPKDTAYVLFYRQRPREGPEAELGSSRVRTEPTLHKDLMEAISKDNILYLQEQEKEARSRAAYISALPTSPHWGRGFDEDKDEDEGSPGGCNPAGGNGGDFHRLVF
Sequence of UniProt Q96G74 (Q96G74 whole entry): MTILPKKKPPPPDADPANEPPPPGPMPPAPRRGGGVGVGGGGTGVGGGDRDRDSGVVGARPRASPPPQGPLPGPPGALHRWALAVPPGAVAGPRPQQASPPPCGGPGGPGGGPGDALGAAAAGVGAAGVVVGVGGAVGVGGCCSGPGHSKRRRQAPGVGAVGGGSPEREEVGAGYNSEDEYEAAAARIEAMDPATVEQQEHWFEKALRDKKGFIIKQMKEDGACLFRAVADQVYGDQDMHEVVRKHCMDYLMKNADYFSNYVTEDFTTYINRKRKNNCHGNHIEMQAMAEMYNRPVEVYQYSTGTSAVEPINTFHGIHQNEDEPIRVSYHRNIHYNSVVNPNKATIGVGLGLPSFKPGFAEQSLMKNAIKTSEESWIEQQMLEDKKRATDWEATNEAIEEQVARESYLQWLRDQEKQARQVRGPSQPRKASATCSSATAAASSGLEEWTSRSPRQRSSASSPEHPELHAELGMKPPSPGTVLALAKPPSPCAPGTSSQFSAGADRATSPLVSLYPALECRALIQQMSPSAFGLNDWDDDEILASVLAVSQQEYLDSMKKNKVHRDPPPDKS

Target	log2 ratio of Biotin-Ahx-Ub-VS probe labelling
YOD1 (UniProt Q5VVQ6)	-0.152 (inactive)
UCHL5 (UniProt Q9Y5K5)	-0.314 (inactive)
UniProt Q9P2H5	-0.259 (inactive)
USP19 (UniProt O94966)	-0.267 (inactive)
OTUD6B (UniProt Q8N6M0)	-0.538 (inactive)
USP24 (UniProt Q9UPU5)	-0.301 (inactive)
UniProt Q9UGI0	-0.702 (inactive)
USP36 (UniProt Q9P275)	-0.116 (inactive)
USP10 (UniProt Q14694)	-0.166 (inactive)
USP47 (UniProt Q96K76)	0.145 (inactive)
USP5 (UniProt P45974)	0.00747 (inactive)
USP28 (UniProt Q96RU2)	-0.575 (inactive)
USP46 (UniProt P62068)	-0.0331 (inactive)
USP8 (UniProt P40818)	-0.531 (inactive)
UCHL1 (UniProt P09936)	-1.75 (active)
UniProt Q8TE49	-0.547 (inactive)
USP16 (UniProt Q9Y5T5)	-0.306 (inactive)
OTUD5 (UniProt Q96G74)	-0.615 (inactive)
PSMD7 (UniProt P51665)	-0.394 (inactive)
USP22 (UniProt Q9UPT9)	0.0274 (inactive)
COPS5 (UniProt Q92905)	-0.0269 (inactive)
USP48 (UniProt Q86UV5)	-0.249 (inactive)
OTUD7B (UniProt Q6GQQ9)	-0.504 (inactive)
OTUD4 (UniProt Q01804)	-0.413 (inactive)

compound: CN(C1CCCCC1)C(=O)CCl; test: as above; settings: compound concentration: 200 uM; treatment time: 3 h
Method in brief: as §1

Target	log2 ratio of Biotin-Ahx-Ub-VS probe labelling
YOD1 (UniProt Q5VVQ6)	0.18 (inactive)
UCHL5 (UniProt Q9Y5K5)	-0.249 (inactive)
UniProt Q9P2H5	-0.335 (inactive)
USP19 (UniProt O94966)	-0.381 (inactive)
OTUD6B (UniProt Q8N6M0)	-0.0327 (inactive)
USP24 (UniProt Q9UPU5)	-0.575 (inactive)
UniProt Q9UGI0	-0.423 (inactive)
USP36 (UniProt Q9P275)	-0.0255 (inactive)
USP10 (UniProt Q14694)	-0.0336 (inactive)
USP47 (UniProt Q96K76)	-0.299 (inactive)
USP5 (UniProt P45974)	0.487 (inactive)
USP28 (UniProt Q96RU2)	-0.419 (inactive)
USP46 (UniProt P62068)	-0.248 (inactive)
USP8 (UniProt P40818)	-0.314 (inactive)
UCHL1 (UniProt P09936)	-1.52 (active)
UniProt Q8TE49	-0.46 (inactive)
USP16 (UniProt Q9Y5T5)	-0.171 (inactive)
OTUD5 (UniProt Q96G74)	-0.0917 (inactive)
PSMD7 (UniProt P51665)	-0.133 (inactive)
USP22 (UniProt Q9UPT9)	0.0658 (inactive)
COPS5 (UniProt Q92905)	0.0396 (inactive)
USP48 (UniProt Q86UV5)	-0.456 (inactive)
OTUD7B (UniProt Q6GQQ9)	-0.33 (inactive)
OTUD4 (UniProt Q01804)	-0.109 (inactive)

compound: Cc1cc(NC(=O)CCl)no1; test: as above; settings: compound concentration: 200 uM; treatment time: 3 h
Method in brief: as §1

Target	log2 ratio of Biotin-Ahx-Ub-VS probe labelling
YOD1 (UniProt Q5VVQ6)	-0.323 (inactive)
UCHL5 (UniProt Q9Y5K5)	0.0718 (inactive)
UniProt Q9P2H5	0.0945 (inactive)
USP19 (UniProt O94966)	-0.558 (inactive)
OTUD6B (UniProt Q8N6M0)	-0.167 (inactive)
USP24 (UniProt Q9UPU5)	-0.201 (inactive)
UniProt Q9UGI0	-0.555 (inactive)
USP36 (UniProt Q9P275)	-0.0892 (inactive)
USP10 (UniProt Q14694)	-0.0298 (inactive)
USP47 (UniProt Q96K76)	-0.276 (inactive)
USP5 (UniProt P45974)	-0.18 (inactive)
USP28 (UniProt Q96RU2)	-0.987 (inactive)
USP46 (UniProt P62068)	-0.103 (inactive)
USP8 (UniProt P40818)	-0.16 (inactive)
UCHL1 (UniProt P09936)	-1.21 (active)
UniProt Q8TE49	-0.679 (inactive)
USP16 (UniProt Q9Y5T5)	-0.735 (inactive)
OTUD5 (UniProt Q96G74)	-0.331 (inactive)
PSMD7 (UniProt P51665)	-0.0871 (inactive)
USP22 (UniProt Q9UPT9)	-0.433 (inactive)
COPS5 (UniProt Q92905)	-0.141 (inactive)
USP48 (UniProt Q86UV5)	-0.25 (inactive)
OTUD7B (UniProt Q6GQQ9)	-1.28 (active)
OTUD4 (UniProt Q01804)	0.0839 (inactive)

compound: Cc1cccc(NC(=O)CCl)c1; test: as above; settings: compound concentration: 200 uM; treatment time: 3 h
Method in brief: as §1

Target	log2 ratio of Biotin-Ahx-Ub-VS probe labelling
YOD1 (UniProt Q5VVQ6)	-0.308 (inactive)
UCHL5 (UniProt Q9Y5K5)	-0.0463 (inactive)
UniProt Q9P2H5	-0.217 (inactive)
USP19 (UniProt O94966)	-0.285 (inactive)
OTUD6B (UniProt Q8N6M0)	-0.274 (inactive)
USP24 (UniProt Q9UPU5)	-0.537 (inactive)
UniProt Q9UGI0	-0.519 (inactive)
USP36 (UniProt Q9P275)	-0.141 (inactive)
USP10 (UniProt Q14694)	-0.165 (inactive)
USP47 (UniProt Q96K76)	-0.708 (inactive)
USP5 (UniProt P45974)	-0.356 (inactive)
USP28 (UniProt Q96RU2)	-0.664 (inactive)
USP46 (UniProt P62068)	-0.0865 (inactive)
USP8 (UniProt P40818)	-0.0703 (inactive)
UCHL1 (UniProt P09936)	-1.8 (active)
UniProt Q8TE49	-0.769 (inactive)
USP16 (UniProt Q9Y5T5)	-0.611 (inactive)
OTUD5 (UniProt Q96G74)	-0.13 (inactive)
PSMD7 (UniProt P51665)	-0.0249 (inactive)
USP22 (UniProt Q9UPT9)	-0.357 (inactive)
COPS5 (UniProt Q92905)	-0.303 (inactive)
USP48 (UniProt Q86UV5)	-0.217 (inactive)
OTUD7B (UniProt Q6GQQ9)	-0.708 (inactive)
OTUD4 (UniProt Q01804)	-0.0534 (inactive)
